From PubChem BioAssay AID1159580 (chemical genetic matrix, 2015)
Screen size: about 5,500 compounds; about 2,000 (36%) were called active. Roughly 18% stayed inconclusive and do not appear here. No stated cut-off is given here; in the data, active means normalized growth mostly below about 0.91 (no sharp cut-off); inconclusive means no clear call, values can overlap the other calls; inactive means mostly above about 0.92. Some of the results follow.

Assay: chemical genetic growth profiling, strain panel (AID 1159580);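 further: tested at 20 µM; growth read once vehicle control cultures reached saturation at 30 °C; 1 = growth at the plate median or of vehicle wells; lower values mean less growth of the strain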
Settings: growth OD

Measured: normalized growth

CC1(C)C=Cc2c(cc3occ(-c4ccc5c(c4)OCO5)c(=O)c3c2O)O1
inactive: S. cerevisiae deletion strains, locus YAL013W, strain DEP1, hits give low values 0.996 | S. cerevisiae deletion strains, locus YAL021C, strain ccr4, hits give low values 0.931 | S. cerevisiae deletion strains, locus YAL026C, strain drs2, hits give low values 0.995 | S. cerevisiae deletion strains, locus YAL030W, strain snc1, hits give low values 0.938 | S. cerevisiae deletion strains, locus YBR009C, strain hhf1, hits give low values 0.982 | S. cerevisiae deletion strains, locus YBR021W, strain FUR4, hits give low values 1 | S. cerevisiae deletion strains, locus YBR171W, strain sec66, hits give low values 0.998 | S. cerevisiae deletion strains, locus YBR229C, strain ROT2, hits give low values 1.01 | S. cerevisiae deletion strains, locus YBR279W, strain paf1, hits give low values 0.988 | S. cerevisiae deletion strains, locus YCL016C, strain dcc1, hits give low values 0.994 | S. cerevisiae deletion strains, locus YCL029C, strain bik1, hits give low values 1 | S. cerevisiae deletion strains, locus YCL061C, strain MRC1, hits give low values 0.977 | S. cerevisiae deletion strains, locus YCL069W, strain vba3, hits give low values 0.971 | S. cerevisiae deletion strains, locus YCR088W, strain abp1, hits give low values 0.995 | S. cerevisiae deletion strains, locus YDL005C, strain med2, hits give low values 0.998 | S. cerevisiae deletion strains, locus YDL035C, strain GPR1, hits give low values 0.908 | S. cerevisiae deletion strains, locus YDL040C, strain nat1, hits give low values 0.991 | S. cerevisiae deletion strains, locus YDL074C, strain BRE1, hits give low values 1.01 | S. cerevisiae deletion strains, locus YDL101C, strain DUN1, hits give low values 1.01 | S. cerevisiae deletion strains, locus YDL134C, strain PPH21, hits give low values 0.923 | S. cerevisiae deletion strains, locus YDL185W, strain tfp1, hits give low values 1 | S. cerevisiae deletion strains, locus YDL192W, strain arf1, hits give low values 0.956 | S. cerevisiae deletion strains, locus YDR001C, strain nth1, hits give low values 0.998 | S. cerevisiae deletion strains, locus YDR101C, strain arx1, hits give low values 0.983 | S. cerevisiae deletion strains, locus YDR137W, strain rgp1, hits give low values 1.04 | S. cerevisiae deletion strains, locus YDR159W, strain sac3, hits give low values 1 | S. cerevisiae deletion strains, locus YDR162C, strain NBP2, hits give low values 0.976 | S. cerevisiae deletion strains, locus YDR195W, strain ref2 1.01 | S. cerevisiae deletion strains, locus YDR318W, strain mcm21, hits give low values 0.97 | S. cerevisiae deletion strains, locus YDR334W, strain swr1, hits give low values 0.95 | S. cerevisiae deletion strains, locus YDR335W, strain msn5, hits give low values 0.978 | S. cerevisiae deletion strains, locus YDR388W, hits give low values 0.993 | S. cerevisiae deletion strains, locus YDR392W, strain spt3, hits give low values 0.873 | S. cerevisiae deletion strains, locus YDR502C, strain sam2, hits give low values 0.989 | S. cerevisiae deletion strains, locus YEL003W, strain gim4, hits give low values 0.932 | S. cerevisiae deletion strains, locus YEL037C, strain rad23, hits give low values 0.977 | S. cerevisiae deletion strains, locus YEL061C, strain CIN8 (second series), hits give low values 0.98 | S. cerevisiae deletion strains, locus YEL061C, strain CIN8, hits give low values 0.981 | S. cerevisiae deletion strains, locus YER016W, strain bim1, hits give low values 0.988 | S. cerevisiae deletion strains, locus YER110C, hits give low values 1.04 | S. cerevisiae deletion strains, locus YER111C, strain swi4, hits give low values 0.98 | S. cerevisiae deletion strains, locus YER155C, strain BEM2 (second series), hits give low values 0.947 | S. cerevisiae deletion strains, locus YER155C, strain BEM2, hits give low values 1.02 | S. cerevisiae deletion strains, locus YER167W, strain BCK2, hits give low values 0.967 | S. cerevisiae deletion strains, locus YFR010W, strain ubp6, hits give low values 0.91 | S. cerevisiae deletion strains, locus YGL078C, strain dbp3, hits give low values 1.02 | S. cerevisiae deletion strains, locus YGL167C, strain pmr1, hits give low values 1.01 | S. cerevisiae deletion strains, locus YGL227W, strain vid30, hits give low values 1.01 | S. cerevisiae deletion strains, locus YGL240W, strain doc1, hits give low values 1.02 | S. cerevisiae deletion strains, locus YGR078C, strain PAC10, hits give low values 0.98 | S. cerevisiae deletion strains, locus YGR135W, strain pre9, hits give low values 0.964 | S. cerevisiae deletion strains, locus YGR252W, strain gcn5, hits give low values 1.02 | S. cerevisiae deletion strains, locus YHR013C, strain ard1, hits give low values 0.982 | S. cerevisiae deletion strains, locus YHR030C, strain SLT2, hits give low values 0.945 | S. cerevisiae deletion strains, locus YHR079C, strain IRE1 (second series), hits give low values 1.02 | S. cerevisiae deletion strains, locus YHR094C, strain hxt1, hits give low values 1.03 | S. cerevisiae deletion strains, locus YHR129C, strain ARP1, hits give low values 0.94 | S. cerevisiae deletion strains, locus YHR142W, strain chs7, hits give low values 0.936 | S. cerevisiae deletion strains, locus YHR200W, strain rpn10, hits give low values 0.968 | S. cerevisiae deletion strains, locus YIL066C, strain RNR3, hits give low values 0.921 | S. cerevisiae deletion strains, locus YIL073C, strain SPO22, hits give low values 0.886 | S. cerevisiae deletion strains, locus YIL125W, strain kgd1, hits give low values 1.03 | S. cerevisiae deletion strains, locus YIR030C, strain dcg1, hits give low values 1.01 | S. cerevisiae deletion strains, locus YJL092W, strain hpr5, hits give low values 0.983 | S. cerevisiae deletion strains, locus YJL095W, strain BCK1, hits give low values 0.927 | S. cerevisiae deletion strains, locus YJL115W, strain asf1, hits give low values 1.01 | S. cerevisiae deletion strains, locus YJL129C, strain trk1, hits give low values 1.01 | S. cerevisiae deletion strains, locus YJL134W, strain LCB3, hits give low values 0.998 | S. cerevisiae deletion strains, locus YJL154C, strain vps35, hits give low values 0.997 | S. cerevisiae deletion strains, locus YJL164C, strain tpk1, hits give low values 0.967 | S. cerevisiae deletion strains, locus YJL166W, strain qcr8, hits give low values 0.943 | S. cerevisiae deletion strains, locus YJL168C, strain set2, hits give low values 1.01 | S. cerevisiae deletion strains, locus YJL187C, strain SWE1 (second series), hits give low values 0.92 | S. cerevisiae deletion strains, locus YJL187C, strain SWE1, hits give low values 0.967 | S. cerevisiae deletion strains, locus YJR075W, strain HOC1, hits give low values 0.996 | S. cerevisiae deletion strains, locus YKL068W, hits give low values 1.02 | S. cerevisiae deletion strains, locus YKL160W, strain elf1, hits give low values 1.02 | S. cerevisiae deletion strains, locus YKL190W, strain CNB1, hits give low values 0.967 | S. cerevisiae deletion strains, locus YKR001C, strain vps1, hits give low values 0.988 | S. cerevisiae deletion strains, locus YKR026C, strain gcn3, hits give low values 0.983 | S. cerevisiae deletion strains, locus YKR091W, strain srl3, hits give low values 0.981 | S. cerevisiae deletion strains, locus YLL001W, strain dnm1, hits give low values 0.959 | S. cerevisiae deletion strains, locus YLL026W, hits give low values 0.961 | S. cerevisiae deletion strains, locus YLL041C, strain sdh2, hits give low values 0.993 | S. cerevisiae deletion strains, locus YLR027C, strain aat2, hits give low values 0.943 | S. cerevisiae deletion strains, locus YLR039C, strain RIC1, hits give low values 1.11 | S. cerevisiae deletion strains, locus YLR058C, strain SHM2, hits give low values 0.933 | S. cerevisiae deletion strains, locus YLR102C, strain apc9, hits give low values 1.03 | S. cerevisiae deletion strains, locus YLR258W, strain gsy2, hits give low values 0.963 | S. cerevisiae deletion strains, locus YLR262C, strain YPT6 (second series), hits give low values 0.945 | S. cerevisiae deletion strains, locus YLR262C, strain YPT6, hits give low values 1.14 | S. cerevisiae deletion strains, locus YLR268W, strain sec22, hits give low values 0.943 | S. cerevisiae deletion strains, locus YLR320W, strain mms22, hits give low values 0.917 | S. cerevisiae deletion strains, locus YLR357W, strain rsc2, hits give low values 0.905 | S. cerevisiae deletion strains, locus YLR370C, strain arc18, hits give low values 0.978 | S. cerevisiae deletion strains, locus YLR371W, strain rom2, hits give low values 0.92 | S. cerevisiae deletion strains, locus YLR384C, strain iki3, hits give low values 0.976 | S. cerevisiae deletion strains, locus YLR418C, strain cdc73, hits give low values 1.02 | S. cerevisiae deletion strains, locus YML016C, strain PPZ1, hits give low values 0.954 | S. cerevisiae deletion strains, locus YML032C, strain rad52, hits give low values 1 | S. cerevisiae deletion strains, locus YML120C, strain ndi1, hits give low values 1.01 | S. cerevisiae deletion strains, locus YML124C, strain tub3, hits give low values 1.02 | S. cerevisiae deletion strains, locus YMR078C, strain ctf18, hits give low values 1.04 | S. cerevisiae deletion strains, locus YMR125W, strain sto1, hits give low values 1.01 | S. cerevisiae deletion strains, locus YMR129W, hits give low values 0.993 | S. cerevisiae deletion strains, locus YMR205C, strain PFK2, hits give low values 0.971 | S. cerevisiae deletion strains, locus YMR223W, strain ubp8, hits give low values 0.959 | S. cerevisiae deletion strains, locus YMR231W, strain pep5, hits give low values 0.975 | S. cerevisiae deletion strains, locus YMR263W, strain SAP30, hits give low values 1 | S. cerevisiae deletion strains, locus YMR307W, strain GAS1, hits give low values 0.946 | S. cerevisiae deletion strains, locus YNL067W, strain RPL9B, hits give low values 0.995 | S. cerevisiae deletion strains, locus YNL071W, strain lat1, hits give low values 0.986 | S. cerevisiae deletion strains, locus YNL233W, strain BNI4, hits give low values 0.881 | S. cerevisiae deletion strains, locus YNL248C, strain rpa49, hits give low values 0.963 | S. cerevisiae deletion strains, locus YNL250W, strain rad50, hits give low values 1.06 | S. cerevisiae deletion strains, locus YNL271C, strain bni1, hits give low values 1 | S. cerevisiae deletion strains, locus YNL298W, strain CLA4, hits give low values 1.01 | S. cerevisiae deletion strains, locus YNL307C, strain MCK1, hits give low values 1.02 | S. cerevisiae deletion strains, locus YNL322C, strain KRE1 (second series), hits give low values 0.999 | S. cerevisiae deletion strains, locus YNR049C, strain mso1, hits give low values 0.991 | S. cerevisiae deletion strains, locus YNR052C, strain pop2, hits give low values 1 | S. cerevisiae deletion strains, locus YOL012C, strain htz1 0.804 | S. cerevisiae deletion strains, locus YOL147C, strain pex11, hits give low values 1.01 | S. cerevisiae deletion strains, locus YOR001W, strain rrp6, hits give low values 0.93 | S. cerevisiae deletion strains, locus YOR061W, strain CKA2, hits give low values 0.924 | S. cerevisiae deletion strains, locus YOR069W, strain VPS5, hits give low values 0.96 | S. cerevisiae deletion strains, locus YOR080W, strain dia2, hits give low values 0.963 | S. cerevisiae deletion strains, locus YOR083W, strain WHI5, hits give low values 0.928 | S. cerevisiae deletion strains, locus YOR106W, strain vam3, hits give low values 0.907 | S. cerevisiae deletion strains, locus YOR136W, strain idh2, hits give low values 1.03 | S. cerevisiae deletion strains, locus YOR144C, strain elg1, hits give low values 1.02 | S. cerevisiae deletion strains, locus YOR184W, strain ser1, hits give low values 0.971 | S. cerevisiae deletion strains, locus YOR265W, strain rbl2, hits give low values 0.947 | S. cerevisiae deletion strains, locus YOR270C, strain vph1, hits give low values 0.952 | S. cerevisiae deletion strains, locus YOR290C, strain snf2, hits give low values 0.981 | S. cerevisiae deletion strains, locus YOR316C, strain cot1, hits give low values 1.02 | S. cerevisiae deletion strains, locus YPL055C, strain LGE1, hits give low values 0.871 | S. cerevisiae deletion strains, locus YPL078C, strain atp4, hits give low values 1.02 | S. cerevisiae deletion strains, locus YPL106C, strain sse1, hits give low values 0.901 | S. cerevisiae deletion strains, locus YPL240C, strain hsp82, hits give low values 0.989 | S. cerevisiae deletion strains, locus YPR119W, strain clb2, hits give low values 1.04 | S. cerevisiae deletion strains, locus YPR141C, strain kar3, hits give low values 1.02 | S. cerevisiae deletion strains, locus YPR163C, strain tif3, hits give low values 1.02 | S. cerevisiae deletion strains, locus YPR167C, strain met16, hits give low values 0.967 | S. cerevisiae deletion strains, strain wtn01, hits give low values 0.952
active: S. cerevisiae deletion strains, locus YBL061C, strain skt5, hits give low values 0.839 | S. cerevisiae deletion strains, locus YBR023C, strain chs3, hits give low values 0.884 | S. cerevisiae deletion strains, locus YBR231C, strain swc5, hits give low values 0.864 | S. cerevisiae deletion strains, locus YCL011C, strain gbp2, hits give low values 0.897 | S. cerevisiae deletion strains, locus YDR069C, strain doa4, hits give low values 0.811 | S. cerevisiae deletion strains, locus YDR297W, strain sur2, hits give low values 0.91 | S. cerevisiae deletion strains, locus YER015W, strain faa2, hits give low values 0.841 | S. cerevisiae deletion strains, locus YGL086W, strain mad1, hits give low values 0.922 | S. cerevisiae deletion strains, locus YGL173C, strain kem1, hits give low values 0.817 | S. cerevisiae deletion strains, locus YGL248W, strain PDE1, hits give low values 0.883 | S. cerevisiae deletion strains, locus YGL253W, strain hxk2, hits give low values 0.894 | S. cerevisiae deletion strains, locus YHR027C, strain rpn1, hits give low values 0.749 | S. cerevisiae deletion strains, locus YJL095W, strain BCK1 (second series), hits give low values 0.918 | S. cerevisiae deletion strains, locus YLR221C, strain rsa3, hits give low values 0.897 | S. cerevisiae deletion strains, locus YLR342W, strain FKS1, hits give low values 0.907 | S. cerevisiae deletion strains, locus YMR058W, strain fet3, hits give low values 0.676 | S. cerevisiae deletion strains, locus YNL209W, strain ssb2, hits give low values 0.738 | S. cerevisiae deletion strains, locus YOR070C, strain gyp1, hits give low values 0.905 | S. cerevisiae deletion strains, locus YPL051W, strain arl3, hits give low values 0.855 | S. cerevisiae strains, strain wild type, hits give low values 0.889
